Data taken from PubChem BioAssay (Tox21).
Results filed as inconclusive are left out. Activity calls are given as the source filed them. Unless noted, calls come from the whole dose curve; as a rule, active = well fitted curve in the direction sought with a large enough effect in the repeat runs; inconclusive = weak or mixed curves; inactive = no such curve, though single readings can be large; an effect the other way counts as inactive or inconclusive.

Molecular target: Thyrotropin-releasing hormone receptor (Homo sapiens) (UniProt P34981)
Sequence (P34981 whole entry, looked up): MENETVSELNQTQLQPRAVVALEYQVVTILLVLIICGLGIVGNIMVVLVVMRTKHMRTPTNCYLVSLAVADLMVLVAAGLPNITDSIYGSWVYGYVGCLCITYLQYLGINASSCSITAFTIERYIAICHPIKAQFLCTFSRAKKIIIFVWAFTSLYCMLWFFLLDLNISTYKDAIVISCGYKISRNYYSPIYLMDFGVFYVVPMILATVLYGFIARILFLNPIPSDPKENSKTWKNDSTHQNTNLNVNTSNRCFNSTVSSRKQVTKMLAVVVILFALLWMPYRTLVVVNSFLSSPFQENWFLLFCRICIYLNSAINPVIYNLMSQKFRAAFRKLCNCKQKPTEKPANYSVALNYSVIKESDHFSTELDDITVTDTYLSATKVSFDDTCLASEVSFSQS
Assay: qHTS assay to identify small molecule agonists of the thyrotropin-releasing hormone receptor (TRHR) signaling pathway (AID 1346891; calls by dose curve;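 note: HEK293 cells expressing TRHR with calcium dye readout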)
Conditions: TRHR-HEK293 calcium fluorescence, agonist mode; series mostly up to 57.6 µM; activation: at the top concentration
Procedure, shortened: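 Overnight-plated (18 h, 37 °C, 5% CO2) TRHR-Hek293 cells; 2 h calcium dye at 37 °C; compound in DMSO; 3-min kinetic fluorescence read.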
% is set by controls: 0 for no effect and ±100 for the full control effect.

Compound	activation
CO[Si](CCCCl)(OC)OC	0.0261% (inactive)
c1ccccc1	0.0986% (inactive)
CCCCC(CC)COC(=O)c1ccccc1 (centres undefined)	-0.727% (inactive)
COc1ccc(N=Nc2cc(C)c(N=Nc3ccc(S(=O)(=O)O)cc3)cc2OC)cc1	0.425% (inactive)
Cc1ccc2c(c1)c1c3n2CCNC3CCC1 (centres undefined)	0.0254% [at 26.5 µM] (inactive)
CCCCCCCCCCCCC1CO1 (centres undefined)	0.0555% (inactive)
CC(=O)Nc1ncc([N+](=O)[O-])s1	-0.239% [at 26.5 µM] (inactive)
C1=C\CC/C=C\CC/1	-0.426% (inactive)
CCCCCN(CCCOC)C(=O)C(CCC(=O)O)NC(=O)c1ccc(Cl)c(Cl)c1 (centres undefined)	0.196% [at 26.5 µM] (inactive)
CC(=O)/C=C/c1ccco1	0.0412% (inactive)
C=CCOCC(O)CCl (centres undefined)	-0.208% (inactive)
Nc1c(NC/C=C\COc2cc(CN3CCCCC3)ccn2)c(=O)c1=O	-0.0658% [at 11.8 µM] (inactive)
SCCSCCS	-0.493% (inactive)
COCCOCCOCCOC	-0.229% (inactive)
O=C(O)c1c(Cl)ccc(Cl)c1Cl	-0.0212% (inactive)
CC1=NN(c2ccc(S(=O)(=O)O)cc2)C(=O)C1N=Nc1ccccc1 (centres undefined)	0.0553% (inactive)
O=c1[nH]c(=O)c2[nH]c(=O)[nH]c2[nH]1	0.501% [at 5.23 µM] (inactive)
O=C1NC2NC(=O)NC2N1 (centres undefined)	0.295% (inactive)
CCN(Cc1cccc(S(=O)(=O)O)c1)c1ccccc1	-0.253% (inactive)
CCCCCC1Nc2cc(C(F)(F)F)c(S(N)(=O)=O)cc2S(=O)(=O)N1 (centres undefined)	0.01% [at 26.5 µM] (inactive)
CCCCC(=O)N(C)C	-0.0516% (inactive)
CC(=O)OC(C)c1ccccc1 (centres undefined)	-0.249% (inactive)
Cc1ccc(S(=O)(=O)NC(=O)NC2CCCCCCC2)cc1	-0.445% [at 26.5 µM] (inactive)
O=S1(=O)CCCC1	-0.217% (inactive)
CCCOCCOCCOCCO	-0.236% (inactive)
CC(Cl)COP(=O)(OCC(C)Cl)OCC(C)Cl (centres undefined)	-0.264% (inactive)
NS(=O)(=O)c1ccc(Cl)c(S(N)(=O)=O)c1	0.575% [at 26.5 µM] (inactive)
CC(C)C(=O)Nc1cccc(C(F)(F)F)c1	-0.0402% [at 26.5 µM] (inactive)
OC(CCN1CCCCC1)(c1ccccc1)c1ccccc1	4.73% [at 26.5 µM] (inactive)

Tested on: not listed separately
Assay: Human pregnane X receptor (PXR) small molecule agonists, qHTS cell viability counter screen (AID 1346977); note: nearly all actives have a fitted effect of over 50% in size
Conditions: PXR-Luc HepG2 viability, CellTiter-Fluor, 24 h; series mostly up to 92.4 µM; activity change, negative = cytotoxicity: at the top concentration
Procedure, shortened: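 After a 5hr pre-incubation, PXR-Luc HepG2 cells received compounds plus positive control in DMSO and were kept 24hr at 37C. Cell viability was quantified by fluorescence from CellTiter-Fluor added for the final hour.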

Compound	activity change, negative = cytotoxicity
CO[Si](CCCCl)(OC)OC	6.64% (inactive)
C=CCOCC(O)CCl (centres undefined)	-0.471% (inactive)
Cc1nc(C)nc(N2C[C@@H](C)N(c3ccnc([C@@H](C)O)n3)[C@@H](C)C2)n1	-12.9% [at 42.5 µM] (inactive)
CCCCCCCCOC(C)=O	1.41% (inactive)
Cc1ccc(C(=O)C(=O)O)cc1C	-1.37% [at 42.5 µM] (inactive)
CCCCCCCCCOCC1CO1 (centres undefined)	0.993% (inactive)
CCC(C)(C)C1CCC(=O)CC1	-3% (inactive)
O=c1[nH]c(=O)c2ccccc2o1	3.72% [at 42.5 µM] (inactive)
Cc1ccc(S(=O)(=O)NC(=O)NC2CCCCCCC2)cc1	11.4% [at 42.5 µM] (inactive)
CC(C)CCCC(C)CC=O (centres undefined)	-1.66% (inactive)
NCCc1ccn[nH]1	2.84% [at 42.5 µM] (inactive)
CC(Cl)COP(=O)(OCC(C)Cl)OCC(C)Cl (centres undefined)	9.04% (inactive)
Nc1ccc(S(=O)(=O)Nc2ccccn2)cc1	1.87% [at 42.5 µM] (inactive)
CC(C)C(=O)Nc1cccc(C(F)(F)F)c1	16.9% [at 42.5 µM] (inactive)

Tested on: not listed separately
Assay: Caspase-3/7 induction in HepG2 cells by small molecules, qHTS assay (AID 1346978); note: nearly all actives have a fitted effect of over 15% in size
Conditions: HepG2 caspase-3/7 activation, Caspase-Glo luminescence, 17 h; series mostly up to 92.4 µM; caspase activation: at the top concentration
Procedure, shortened: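 Caspase-3/7 induction was measured by Caspase-Glo 3/7 luminescence (30 min, room temperature) after a 17 hr compound exposure of wild-type HepG2 cells seeded at 2,000 per well and pre-incubated 5 hr.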

Compound	caspase activation
CCCCC(CC)COC(=O)c1ccccc1 (centres undefined)	-0.053% (inactive)
COc1ccc(N=Nc2cc(C)c(N=Nc3ccc(S(=O)(=O)O)cc3)cc2OC)cc1	0.736% (inactive)
Cc1ccc2c(c1)c1c3n2CCNC3CCC1 (centres undefined)	-0.127% [at 42.5 µM] (inactive)
CCCCCCCCCCCCC1CO1 (centres undefined)	1.13% (inactive)
CC(=O)Nc1ncc([N+](=O)[O-])s1	0.724% [at 42.5 µM] (inactive)
C1=C\CC/C=C\CC/1	0.661% (inactive)
CCCCCN(CCCOC)C(=O)C(CCC(=O)O)NC(=O)c1ccc(Cl)c(Cl)c1 (centres undefined)	-0.0749% [at 42.5 µM] (inactive)
CC(=O)/C=C/c1ccco1	-1.7% (inactive)
Nc1c(NC/C=C\COc2cc(CN3CCCCC3)ccn2)c(=O)c1=O	-0.539% [at 19 µM] (inactive)
Cc1nc(C)nc(N2C[C@@H](C)N(c3ccnc([C@@H](C)O)n3)[C@@H](C)C2)n1	0.331% [at 42.5 µM] (inactive)
CCCCCCCCOC(C)=O	-0.181% (inactive)
COCCOCCOCCOC	0.349% (inactive)
O=C(O)c1c(Cl)ccc(Cl)c1Cl	-0.944% (inactive)
CC1=NN(c2ccc(S(=O)(=O)O)cc2)C(=O)C1N=Nc1ccccc1 (centres undefined)	2.2% (inactive)
Cc1ccc(C(=O)C(=O)O)cc1C	0.0398% [at 42.5 µM] (inactive)
CCCCCCCCCOCC1CO1 (centres undefined)	0.767% (inactive)
O=c1[nH]c(=O)c2[nH]c(=O)[nH]c2[nH]1	-0.796% [at 8.39 µM] (inactive)
O=C1NC2NC(=O)NC2N1 (centres undefined)	0.417% (inactive)
CCN(Cc1cccc(S(=O)(=O)O)c1)c1ccccc1	0.119% (inactive)
CCC(C)(C)C1CCC(=O)CC1	-0.0317% (inactive)
CCCCCC1Nc2cc(C(F)(F)F)c(S(N)(=O)=O)cc2S(=O)(=O)N1 (centres undefined)	0.373% [at 42.5 µM] (inactive)
CCCCC(=O)N(C)C	0.357% (inactive)
O=c1[nH]c(=O)c2ccccc2o1	-0.244% [at 42.5 µM] (inactive)
O=S1(=O)CCCC1	0.321% (inactive)
CC(C)CCCC(C)CC=O (centres undefined)	-1.04% (inactive)
NCCc1ccn[nH]1	-0.0372% [at 42.5 µM] (inactive)
Nc1ccc(S(=O)(=O)Nc2ccccn2)cc1	0.27% [at 42.5 µM] (inactive)
NS(=O)(=O)c1ccc(Cl)c(S(N)(=O)=O)c1	-1.59% [at 42.5 µM] (inactive)
OC(CCN1CCCCC1)(c1ccccc1)c1ccccc1	-0.417% [at 42.5 µM] (inactive)

Tested on: not listed separately
Assay: Caspase-3/7 induction in CHO-K1 cells by small molecules, qHTS cell viability counter screen (AID 1346979); note: nearly all actives have a fitted effect of over 35% in size; note: potency is the fitted concentration of half-maximal effect
Conditions: CellTiter-Fluor fluorescence, 17 h; series mostly up to 92.4 µM; activity change, negative = cytotoxicity: at the top concentration
Procedure, shortened: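 Multiplexed with Caspase-Glo 3/7 in CHO-K1 cells, this counter screen added CellTiter-Fluor after 16hr of compound exposure and recorded fluorescence 1hr later.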

Compound	activity change, negative = cytotoxicity	Potency
c1ccccc1	4.57% (inactive)	–
CCCCC(CC)COC(=O)c1ccccc1 (centres undefined)	5.78% (inactive)	–
COc1ccc(N=Nc2cc(C)c(N=Nc3ccc(S(=O)(=O)O)cc3)cc2OC)cc1	–	54.5 µM (active)
Cc1ccc2c(c1)c1c3n2CCNC3CCC1 (centres undefined)	-4.31% [at 42.5 µM] (inactive)	–
CC(=O)Nc1ncc([N+](=O)[O-])s1	-0.488% [at 42.5 µM] (inactive)	–
C1=C\CC/C=C\CC/1	1.07% (inactive)	–
C=CCOCC(O)CCl (centres undefined)	6.21% (inactive)	–
Cc1nc(C)nc(N2C[C@@H](C)N(c3ccnc([C@@H](C)O)n3)[C@@H](C)C2)n1	5.46% [at 42.5 µM] (inactive)	–
SCCSCCS	13% (inactive)	–
CCCCCCCCOC(C)=O	8.37% (inactive)	–
COCCOCCOCCOC	8.87% (inactive)	–
O=C(O)c1c(Cl)ccc(Cl)c1Cl	4.79% (inactive)	–
CC1=NN(c2ccc(S(=O)(=O)O)cc2)C(=O)C1N=Nc1ccccc1 (centres undefined)	–	48.6 µM (active)
Cc1ccc(C(=O)C(=O)O)cc1C	-0.246% [at 42.5 µM] (inactive)	–
CCCCCCCCCOCC1CO1 (centres undefined)	4.27% (inactive)	–
O=C1NC2NC(=O)NC2N1 (centres undefined)	2.97% (inactive)	–
CCN(Cc1cccc(S(=O)(=O)O)c1)c1ccccc1	0.216% (inactive)	–
CCC(C)(C)C1CCC(=O)CC1	2.65% (inactive)	–
CCCCCC1Nc2cc(C(F)(F)F)c(S(N)(=O)=O)cc2S(=O)(=O)N1 (centres undefined)	6.42% [at 42.5 µM] (inactive)	–
CCCCC(=O)N(C)C	-6.32% (inactive)	–
O=c1[nH]c(=O)c2ccccc2o1	13.1% [at 42.5 µM] (inactive)	–
CC(=O)OC(C)c1ccccc1 (centres undefined)	-2.18% (inactive)	–
O=S1(=O)CCCC1	4.33% (inactive)	–
NCCc1ccn[nH]1	-0.0152% [at 42.5 µM] (inactive)	–
CC(Cl)COP(=O)(OCC(C)Cl)OCC(C)Cl (centres undefined)	0.961% (inactive)	–
Nc1ccc(S(=O)(=O)Nc2ccccn2)cc1	2.24% [at 42.5 µM] (inactive)	–
NS(=O)(=O)c1ccc(Cl)c(S(N)(=O)=O)c1	-2.71% [at 42.5 µM] (inactive)	–
